In PubChem BioAssay (NCATS):
Results filed as inconclusive are left out. A number with no mark means an inactive call. Calls of active or inactive are those of the source. The call rests on the fitted dose curve; in most records, active means well fitted cell-killing curve with a large enough effect; inconclusive means small, poorly fitted or top-dose-only effect; inactive means flat fitted curve, though single readings scatter.

experiment: Identifying Small Molecule Inhibitors of Pancreatic Cancer Stem Cells (SN12C, Adherent) (AID 1259358); conditions: viability/growth inhibition; series mostly up to 46.1 µM; viability (percent of control): at the top concentration;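 further: cell survival measured after 48 h of compound exposure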
Excerpt: Progenitor-like cancer cells, often referred to as cancer stem cells (CSC), are believed to be the drivers of therapeutic resistance and rapid recurrence. CSCs are postulated to reside in specific niches characterized by low oxygen tension, limited nutrient supply, and high redox load. Selectively targeting CSC, alone or in combination with cytotoxic agents, as a means to produce durable remissions is an appealing concept. Modeling these cells in in vitro setting is an important step in finding new therapies and/or targets. Multiple reports highlight that forcing cells in culture into 3-dimensionaly architectures (spheroids) re-establishes key progenitor-like transcriptional signatures. Pancreatic cancer is among the diseases with the most dismal outlook which is driven, largely, by recurance following front-line therapies. […] In hopes of deriving new insight into the targeting of these pancreatic CSCs we examined three established pancreatic cancer cell lines in cytotoxicity assays versus a collection of approved and investigational drugs. Importantly, we screened these lines as traditional monolayer (2D) and spheroid (3D) formats to gain an appreciation of agents with differential activity.
Multicellular tumor spheroids from Panc1, MiaPaCa-2, and the primary low-passage tissue culture line SB.06 were seeded in stem cell media (SCM) in nonadherent 6-well plates coated with hydrogel (Corning Life Sciences, Chelmsford, Mass) and pancreatic spheres generated for 14 days before screening. Cells were seeded into 1536-well solid-bottom white tissue culture treated Greiner Bio One Plates (789173-F) using a MultiDrop Combi (Thermofisher Scientific) dispenser and a small sterile cassette. One column was media alone to be used as a :"no cells" control. The plates were then covered with sterilized stainless steel gasketed lids from Kalypsys. After allowing cells to attach for 4 hours, 23 nL of test compound or control (negative control DMSO and positive control 9.2 uM Bortezomib-final) were added from a 1536-well polypropylene compound source plate to each well using a 1536 head pin tool from Kalypsys. Cells were then incubated for 48 hours at 37C, 95% relative humidity and 5% CO2. After 48 hours, plates were removed from the incubator and 3 uL of CellTiter-Glo (Promega) was added using an Aurora Flying Reagent Dispenser Bioraptor. Plates were incubated at room temperature for 10 minutes prior to reading the luminescence on the Viewlux (PerkinElmer). The relative luciferase units are used to calculate the percent activity using the activity of DMSO in the cells and no cells columns for normalization of no inhibition and full inhibition respectively.
Potency means the concentration at half of the fitted maximal effect.

SMILES	viability (percent of control)	Potency
C[C@@H]1CCN(C(=O)CC#N)C[C@@H]1N(C)c1ncnc2[nH]ccc12	97.5%	
CNC1CCN(C(Cc2cccc(-c3ccncc3)c2)C(=O)c2sc3c(F)ccc(F)c3c2Cl)CC1 (configuration not stated)		26.4 µM (active)
O=c1cc(C2=CC=CC3Sc4ccccc4SC23)oc(N2CCOCC2)c1 (configuration not stated)	97.9%	
CCCCCCCCCCCCCCCCCCOP(=O)([O-])OC1CC[N+](C)(C)CC1	108% [at 29.8 µM]	
CCC1(O)CC2CN(CCc3c([nH]c4ccccc34)[C@@](C(=O)OC)(c3cc4c(cc3OC)N(C=O)[C@H]3[C@](O)(C(=O)OC)[C@H](OC(C)=O)[C@]5(CC)C=CCN6CC[C@]43[C@@H]65)C2)C1 (some centres not stated)		1.18 µM (active)
CCC1(Cc2ccc(N)cc2)CCC(=O)NC1=O (configuration not stated)	113% [at 92.2 µM]	
CCOc1cc2ncc(C#N)c(Nc3ccc(OCc4ccccn4)c(Cl)c3)c2cc1NC(=O)/C=C/CN(C)C		0.418 µM (active)
NC(=O)Nc1cc(-c2ccc(CN3CCOCC3)c(F)c2)sc1C(=O)N[C@H]1CCCNC1		0.833 µM (active)
CC(NC(=O)Cc1cc(F)cc(F)c1)C(=O)NC(C(=O)OC(C)(C)C)c1ccccc1 (configuration not stated)	112%	
O=C(O)CC/C=C\CC[C@H]1[C@@H](N2CCCCC2)[C@@H](O)C[C@@H]1OCc1ccc(-c2ccccc2)cc1	111%	
CN(NC(=O)CC(=O)NN(C)C(=S)c1ccccc1)C(=S)c1ccccc1	114%	
Cc1nnc(C(C)C)n1C1CC2CCC(C1)N2CC[C@H](NC(=O)C1CCC(F)(F)CC1)c1ccccc1 (some centres not stated)	91.1%	
